MLLE-PAM2 inh: blocks PAM2 peptide binding to the PABP1 MLLE domain; P11940; GST-MLLE / FITC-PAM2 fluorescence polarization; inhibition, % at 20 µM; 0.36% of 360,000 active; AID 588489; in the data active = inhibition above about 35%, passing the limit was not always enough;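 also: plate controls were DMSO wells with GST-MLLE for no effect and wells lacking GST-MLLE protein for full effect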
APOBEC3A inh: blocks human APOBEC3A ssDNA deamination. P31941. inhibition, % at 20 µM. recombinant A3A, FAM/TAMRA ssDNA deamination fluorescence. 0.41% of 330,000 active. AID 493011;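 active = at least 40% inhibition at 20 µM here, with at most 30% in a related deaminase screen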;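 also: plate controls were A3A with DMSO for no effect and wells lacking A3A enzyme for full effect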
PABP polyA inh: PABP-poly(A) binding inhibition; P11940; PABP-poly(A) RNA binding, fluorescence polarization; calls only at 35 µM; 1% of 290,000 active;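 also: calls also rest on retests at 20 µM and on dose response follow-up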
A3G deaminase: inhibitors of human APOBEC3G DNA deaminase; Q9HC16; recombinant A3G, ssDNA deamination FAM/TAMRA fluorescence; inhibition, % at 20 µM; 0.28% of 330,000 active;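 active = inhibition of at least 40% at 20 µM, with no more than 30% in the related APOBEC3A deaminase screen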;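 also: plate controls were DMSO wells with A3G for no effect and wells lacking A3G enzyme for full effect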
PHOSPHO1 inh: PHOSPHO1 (human) inhibition; 1.1% of 290,000 active; Q8TCT1; inhibition, % at 13.3 µM; recombinant PHOSPHO1, absorbance phosphatase assay; AID 1565; in the data active = inhibition above about 60%
Target sequence (Q8TCT1 whole entry, looked up): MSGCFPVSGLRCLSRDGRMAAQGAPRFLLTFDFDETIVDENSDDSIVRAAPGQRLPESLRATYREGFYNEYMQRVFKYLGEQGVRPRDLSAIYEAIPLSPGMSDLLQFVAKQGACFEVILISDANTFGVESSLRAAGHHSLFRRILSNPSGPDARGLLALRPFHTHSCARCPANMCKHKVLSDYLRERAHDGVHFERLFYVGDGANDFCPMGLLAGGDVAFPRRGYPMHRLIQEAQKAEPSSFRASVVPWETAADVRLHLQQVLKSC
eIF4H inh: inhibitors of RNA binding by human eIF4H; eIF4H fluorescence polarization binding assay; inhibition, % at 35 µM; 0.94% of 290,000 active;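 also: calls also rest on retests at 20 µM and on dose response follow-up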
A3G conf: APOBEC3G (human) deaminase inhibition, confirmed | shares compounds with A3G deaminase | recombinant A3G ssDNA deaminase, UDG/FAM-TAMRA fluorescence | inhibition, % at 20 µM | 72% of 890 active | AID 493152;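 active = inhibition reaching a set limit in any replicate at 20 µM, the limit being 80% of the first screen's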
UDG A3G counter: E. coli UDG inhibition in APOBEC3G counter-screen. AID 504715. shares compounds with A3G deaminase. 710 tested, under 10 active. inhibition, % at 20 µM. UDG counterscreen, FAM/TAMRA oligo fluorescence;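 active = compounds giving 40% or more inhibition at 20 µM in any one of the three replicates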;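 also: plate controls were DMSO wells with UDG and oligo for no effect and DMSO wells lacking both for full effect; inhibitors lower the FAM signal released by uracil excision and alkaline cleavage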
* hit, by the source's call; i = inactive; ? = inconclusive; / = no result given; + = active, no number. Most compounds without a hit are left out; they make up all but 2.6% or so of the library. Unless noted, no rule for the calls is given here.

SMILES | MLLE-PAM2 inh | APOBEC3A inh | PABP polyA inh | A3G deaminase | PHOSPHO1 inh | eIF4H inh | A3G conf | UDG A3G counter
O=C1C(Nc2ccccc2)=C(N2CCCCC2)C(=O)c2ccccc21 | 25 | 2 | i | 2 | 50 | 4 | / | /
CCc1cc(/C(Cc2ccccn2)=N\Nc2ccccc2)c(O)cc1O | 2 | -6 | i | 42* | -3 | 5 | 16 | -2
CNC[C@@H]1Oc2ccc(NC(=O)Nc3cccc4ccccc34)cc2C(=O)N([C@@H](C)CO)C[C@@H]1C | / | -2 | / | -4 | / | / | / | /
O=c1c2ccccc2sn1-c1cc(S(=O)(=O)N2CCOCC2)ccc1N1CCOCC1 | 32 | 0 | i | 77* | -36 | -3 | 77* | 2
NNc1ccc2nnc(C(F)(F)C(F)(F)C(F)(F)F)n2n1 | -1 | -4 | i | -6 | 20 | -4 | / | /
COC(=O)Cc1ccc(OC(=O)c2cccc(S(=O)(=O)N3CCN(C)CC3)c2)cc1 | 10 | -3 | / | -9 | / | / | / | /
COc1ccc(C(CNC(=O)C(=O)Nc2ccc3c(c2)OCCO3)N2CCN(C)CC2)cc1 (stereo not given) | 6 | 2 | / | 3 | / | / | / | /
O=C(C=Cc1ccccc1Cl)c1ccccc1 | -5 | / | / | / | / | / | / | /
CSc1nc(=NC(C)=O)ss1 | 26 | -2 | i | 51* | 4 | -6 | 43* | 0
Cc1ccc(NC(=O)c2ccc(Cl)c(N3C(=O)C=CC3=O)c2)cc1 | 9 | -5 | i | 46* | -41 | -4 | 53* | -7
CCn1c(-c2ccc([N+](=O)[O-])cc2)n[nH]c1=S | -21 | -2 | i | 46* | 40 | -6 | 73* | 4
O=C(O)c1ccc2c3c(ncnc13)-c1ccccc1C2=O | / | 1 | ? | 61* | 105* | ? | 41* | 2
Cc1cc(C)c2c(=O)n(CC(=O)Nc3cccc(Cl)c3C)sc2n1 | 14 | 7 | i | 72* | -21 | 1 | 83* | -3
Cc1cc(-c2n[nH]c(=S)n2/N=C/c2sccc2C)n[nH]1 | -5 | -4 | i | 57* | 21 | 3 | 86* | 17
CCCCC(=O)N(C)c1c(C)nc2ccc(C(=O)N(C)CCN(C)C)cn12 | -6 | / | / | / | / | / | / | /
Cc1ccc(-n2c(-c3ccco3)n[nH]c2=S)cc1 | -1 | -3 | i | 45* | -107 | -6 | 72* | 1
CCCc1cc(=O)[nH]c(SCC(=O)N(C)C2CCCCC2)n1 | 11 | -4 | / | -8 | / | / | / | /
COc1ccc(S(=O)(=O)n2nc(OC(=O)c3cccs3)cc2N)cc1 | -7 | 6 | i | 54* | -4 | -6 | 5 | /
CCOC(=O)[C@H]1[C@H]2COc3cc(OC)ccc3[C@@H]2N2C(=O)CN(C)C(=O)[C@@]12C | 2 | -5 | / | -7 | / | / | / | /
CCCCn1c(SCC(=O)OCC)nc2c1c(=O)[nH]c(=O)n2C | 18 | -3 | i | 4 | -1 | 3 | / | /
Nn1c(SCC(=O)Nc2cccnc2Cl)nnc1-c1ccccc1 | -5 | 1 | / | 46* | / | / | 63* | -2
COc1ccc(OC)c2c1C(=O)C(Cl)=C(Cl)C2=O | 58* | -6 | i | 88* | 20 | -10 | 92* | -2
Cc1ccc(S(=O)(=O)/C(C#N)=C/c2c(N3CCCCC3)nc3ccccn3c2=O)cc1 | 3 | -2 | i | 49* | 23 | -2 | -3 | -3
OCc1ccccc1SSc1ccccc1CO | 41* | 1 | / | 44* | / | / | 51* | -3
CC1CN(C(=O)COc2ccc3c(-c4ccccc4)cc(=O)oc3c2)CC(C)O1 (stereo not given) | -33 | 24 | / | -3 | / | / | / | /
SMILES | MLLE-PAM2 inh | APOBEC3A inh | PABP polyA inh | A3G deaminase | PHOSPHO1 inh | eIF4H inh | A3G conf | UDG A3G counter
CC(=O)C(Sc1nn(C)c(=S)s1)C(=O)Nc1ccccc1 (stereo not given) | -38 | 2 | i | 57* | 98* | -16 | 40* | -5
CC(C)OCCc1cccc[n+]1[O-] | 0 | / | / | / | / | / | / | /
COc1ccc2[nH]c3ccccc3c2c1 | -8 | 1 | i | 3 | 18 | -6 | / | /
O=C(NCc1ccccc1)C1CC(=O)N(C2CCCCC2)C1 (stereo not given) | 11 | 1 | i | -5 | 13 | 1 | / | /
Cc1ccsc1/C=N/n1c(-c2ccco2)n[nH]c1=S | 0 | 0 | i | 42* | 62* | 0 | 77* | -3
Cc1ccccc1-c1cnc(C(O)c2ccc(Cl)cc2C)[nH]1 (stereo not given) | 6 | / | / | / | / | / | / | /
Cc1cc(S(=O)(=O)N2CCOCC2)ccc1OCC(=O)NCc1ccccn1 | 1 | 1 | i | -3 | 20 | -6 | / | /
C=C(C)C(=O)Nc1cccc(C2=NOC3(C2)C[C@H](C(N)=O)N(C(=O)COc2ccc(Cl)cc2)C3)c1 (stereo not given in full) | -6 | 23 | + | 88* | 13 | 86* | 91* | -3
Cc1cccc(NC(=O)CSc2nc(C)c(Cc3ccccc3)c(=O)[nH]2)c1 | 3 | -4 | i | -8 | -10 | -2 | / | /
Cc1ccc(OCCC(=O)OCC(=O)c2ccc3c(c2)NC(=O)CO3)cc1 | -15 | -5 | / | -9 | / | / | / | /
Nc1c(C(=O)N2CCOCC2)sc(=S)n1-c1ccccc1 | 26 | 0 | i | 52* | 97* | -6 | 31* | -4
Cc1ccc(C)c(C(=O)CCC(=O)Nc2ccc(N3CCN(C)CC3)cc2C)c1 | -3 | -7 | / | -7 | / | / | / | /
CC1(C(=O)NNC(=O)c2cccc([N+](=O)[O-])c2)CC1(Br)Br (stereo not given) | 10 | 1 | i | 5 | 34 | -5 | / | /
S=c1[nH]nc(-c2ccco2)n1/N=C/c1ccc(Cl)c(Cl)c1 | -56 | -5 | i | 44* | 38 | -4 | -1 | -2
Cc1ccc(C(=O)N2CCC(C(=O)NC3CCCC3)CC2)cc1 | 11 | 0 | i | 69* | 37 | -6 | -5 | 1
CC1=C(C(=O)Nc2cc(C(=O)NCCC(C)C)ccc2C)SCCO1 | 11 | -3 | i | -4 | 30 | 7 | / | /

Screening data as filed in PubChem.
